# Compound activity from PubChem.
# ST2 IL33 inh – inhibitors of human ST2 (IL1RL1) binding to IL-33, primary screen, biochemical, AlphaLISA; Interleukin-1 receptor-like 1 (Homo sapiens), Q01638; AlphaLISA ST2-Fc/biotin-IL-33 interaction, 1 h; inhibition, % for hits at 17 µM; 2.3% of 78,000 active; AID 1259354, 2018; in the data active = inhibition above about 30%
# Target sequence (Q01638 whole entry, looked up): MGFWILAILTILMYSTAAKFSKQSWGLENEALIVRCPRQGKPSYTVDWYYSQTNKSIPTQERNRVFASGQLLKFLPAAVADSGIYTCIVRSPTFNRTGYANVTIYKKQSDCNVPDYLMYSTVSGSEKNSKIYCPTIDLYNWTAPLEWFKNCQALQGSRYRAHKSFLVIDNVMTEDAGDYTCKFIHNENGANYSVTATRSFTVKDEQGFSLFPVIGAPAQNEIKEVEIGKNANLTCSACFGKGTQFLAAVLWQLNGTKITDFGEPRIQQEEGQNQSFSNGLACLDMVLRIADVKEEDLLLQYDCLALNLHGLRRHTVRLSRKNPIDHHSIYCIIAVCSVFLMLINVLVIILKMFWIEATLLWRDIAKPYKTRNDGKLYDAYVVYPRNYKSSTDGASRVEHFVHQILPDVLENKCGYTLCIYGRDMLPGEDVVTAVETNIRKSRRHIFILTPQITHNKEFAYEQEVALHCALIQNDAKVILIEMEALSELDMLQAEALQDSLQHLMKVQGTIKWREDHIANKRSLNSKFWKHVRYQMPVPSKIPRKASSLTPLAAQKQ
# Active calls of the source: *; i = inactive. Only a selection was taken, and hits are over-represented in it overall.
SMILES,ST2 IL33 inh
O=C(Nc1ncc(S(=O)(=O)c2ccc([N+](=O)[O-])cc2)s1)c1ccccc1Br,i
COc1ccc(N2C(=O)C3C(c4ccc(F)cc4)OC4(C(=O)c5ccccc5C4=O)C3C2=O)cc1 (centres undefined),i
CCOc1ccccc1CN1CCSCC1,31%*
COc1ccccc1N1CCN(C(=O)c2cc(OC)c(OC)c(OC)c2)CC1,i
CC(=O)NC(c1ccc(Cl)cc1Cl)c1ccc2cccnc2c1O (centres undefined),i
Cc1ccc(-n2nc3ccc(NC(=O)COc4ccccc4)cc3n2)cc1Cl,i
O=C(C1CNCCN1C(=O)c1ccc(-n2cnnc2)cc1)N1CCOCC1 (centres undefined),i
COc1ccccc1C1CC(c2ccc(Cl)cc2)=NN1S(=O)(=O)c1ccccc1 (centres undefined),i
CCOc1cc(/C=C2\C(=O)Nc3ccc(Br)cc32)cc(Cl)c1O,33%*
C=CCN1C(=O)c2ccccc2Sc2ccc(C(=O)NCCc3ccccc3)cc21,i
CCN(CC)C(=O)Nc1cccc(Cl)c1,i
COc1ccc(-c2cc(=O)c3cc(Br)ccc3o2)cc1OC,31%*
CCC(Oc1ccc2c(c1)CCCC2)C(=O)N1CCc2[nH]ncc2C1 (centres undefined),i
COc1ccc(Cn2cnc([N+](=O)[O-])c2)cc1Br,i
Cc1ccccc1-c1cccc(C(=O)N[C@H]2C[C@H]3C(=O)NCC(=O)N3C2)c1,i
CCOC(=O)c1ccc(NS(=O)(=O)c2ccc3c(c2)c(=O)n(C)c(=O)n3C)cc1,i
CCC(=O)Nc1cccc(C(=O)NC(C)Cn2cccn2)c1 (centres undefined),i
Nc1ccc2nc3c(=O)[nH]c(=O)[nH]c3nc2c1,53%*
CC(=O)c1ccc(Oc2ccc(N)cc2)cc1,i
CC(C)(C)C1=CC(=O)c2c(ccc(C(C)(C)C)c2O)C1=O,65%*
O=[N+]([O-])c1cccc(CN2CCC(N3CCCCCC3)CC2)c1,i
COc1ccc(Nc2cc(C)nc(N3CCN(S(=O)(=O)c4ccc(OC)cc4)CC3)n2)cc1,i
O=C1/C(=C/c2ccccc2O)N=C2CCCCCN12,39%*
CC1(C)CC(=O)C2=C(C1)Nc1ccccc1N(C(=O)Cc1ccc(Cl)cc1)C2c1ccco1 (centres undefined),i
CCCn1c2ccccc2n2c(C(=O)OC)c(C)nc12,i
SMILES,ST2 IL33 inh
COc1cc(NC(=O)CSc2nnc(-c3ccco3)c(-c3ccco3)n2)cc(OC)c1,31%*
O=C(Nc1ccccc1[N+](=O)[O-])c1ccc(S(=O)(=O)N2CCCCC2)cc1,35%*
O=C(CN1CCOc2ccccc2C1)NCCn1nnc2ccccc21,i
COc1ccc(C2=NN(CN3C(=O)C(=O)c4ccccc43)C(c3ccc(OC)cc3)C2)cc1 (centres undefined),36%*
CCN(CC)CCNc1nc2c(c(=O)n(C)c(=O)n2C)n1Cc1c(F)cccc1Cl,i
COC(=O)c1sccc1NC(=O)CCN1CCCC1c1ccccn1 (centres undefined),i
O=S(=O)(N=S(N1CCCCC1)N1CCCCC1)c1ccccc1,i
O=S(=O)(Nc1cccc(F)c1)c1cccc2cccnc12,i
Cc1ccc(C2CC(c3ccccc3Cl)Nc3nc(N)nn32)cc1 (centres undefined),i
CC1=C(C(=O)Nc2ccc(C)cc2C)C(c2cccc(Cl)c2)n2nnnc2N1 (centres undefined),i
Cc1cc([N+](=O)[O-])ccc1NC(=O)CC(C)c1ccccc1 (centres undefined),i
O=C(O)c1ccc(S(=O)(=O)c2ccc3c(c2)C(=O)N(c2nccs2)C3=O)cc1,i
CCCCN(CC)S(=O)(=O)c1ccc(C(=O)Nc2nnc(-c3ccccc3OC)o2)cc1,i
COc1cccc(-c2nc(C(N)=O)c3c(n2)n(-c2ccc(C)c(C)c2)c(=O)n3C)c1,i
CCc1ccccc1NC(=O)c1ccc(-c2ccccc2)cc1,i
COc1cc(OC)cc(-c2nc(-c3ccc([N+](=O)[O-])cc3)no2)c1,i
Cc1ccn2c(NC3CCCC3)c(-c3ccccn3)nc2c1,38%*
CCN(Cc1ccc(CO)o1)Cc1ccccc1F,i
COc1cccc(C2C(=O)N(C3CCCCC3)CC(=O)N2Cc2cccs2)c1 (centres undefined),i
O=C1C2CCCN2C(c2cccc(F)c2)N1c1ccc(Cl)c(Cl)c1 (centres undefined),i
c1ccc(N2CCN(C3C4CC5CC(C4)CC3C5)CC2)cc1 (centres undefined),i
N#Cc1nc(COc2ccc(Cl)cc2)oc1N1CCN(Cc2ccccc2)CC1,57%*
COc1ccc(C(=O)c2nc3ccccc3n2C)cc1OC,i
CCN(Cc1cc(C(C)(C)C)n[nH]1)Cc1c(C)nn(CC)c1C,i
CNc1nc(N2CCOC(C(F)(F)F)C2)ncc1F (centres undefined),i
Cc1ccc(C2=N/C(=C\c3cccc([N+](=O)[O-])c3)C(=O)O2)cc1[N+](=O)[O-],i
CC1=NN(c2ccc(Br)cc2)C(=O)/C1=C/c1ccc(-c2ccc3c(c2)C(=O)OC3)o1,i
